This passage reports inhibition results from PubChem BioAssay AID588335 (The Scripps Research Institute Molecular Screening Center, 2011).

Screen size: about 360,000 compounds; about 4,500 (1.2%) were called active. Rule as the data show it: active = inhibition above about 30%; inactive = the rest. For the sample, actives were picked, then their nearest neighbours and some compounds at random.

The nature of this experiment: inhibition of GDH and TPI enzymes – biochemical, absorbance, full deck, artefact control for M. tuberculosis FBA inhibitor project, primary screen (AID 588335).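 Also: 0% = DMSO wells and 100% = wells lacking the enzyme.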 To be noted: GDH-TPI coupled enzyme counterscreen, NADH absorbance; at 4.8 µM; stronger effect = higher value.
Consider `CC(C)Nc1ccc(-n2nc3ccccc3[n+]2[O-])cc1`, for which the inhibition was 21.6% (inactive).

`COc1cc(OC)cc(C(=O)Nc2ccc(-c3nc4ccccc4o3)c(O)c2)c1`: the inhibition is 31.5% (active).

With `OC(c1ccccc1)c1nc(/C=C/c2ccc(C(F)(F)F)cc2)cs1` (stereo not given), the inhibition was 7.08% (inactive).

`COc1ccccc1C(=O)Nn1c(-c2cccs2)nc2ccccc2c1=O`: the inhibition is 17.9% (inactive).

As to `CC(=O)N1CCOc2ccc(S(=O)(=O)N3CCN(c4cccc(C(F)(F)F)c4)CC3)cc21`, the inhibition was 6.9% (inactive).

`Cc1cc(=O)[nH]c(N/N=C/c2ccc3c(c2)OCCO3)n1`: the inhibition is 46.9% (active).

As to `CN(C(=O)CCn1c(=S)oc2ccccc21)C1CCCCC1`, the inhibition was 2.6% (inactive).

`CSC1=N/C(=C\C=C\c2cccs2)C(=O)S1`: the inhibition was 4.56% (inactive).

For `Cc1ccc(Cl)cc1NC(=S)N(CCN(C)C)Cc1cccs1`, the inhibition was -1.86% (inactive).

In the case of `O=c1c2ccccc2c(-c2ccccc2)nn1-c1ccccn1`, the inhibition is 1.89% (inactive).

`COc1cc(/C=N/NC(=O)c2cc(-c3ccccc3C)nc3ccccc23)cc(OC)c1O`: the inhibition is 76.5% (active).

For the compound `CN1CCN(CCCNC(=O)c2cc3c(=O)oc4ccccc4c3s2)CC1`, the inhibition is 31.1% (active).

As for `COc1ccc(CNC(=O)C(NS(=O)(=O)c2cccc3nsnc23)C(C)C)cc1` (stereo not given), the inhibition was 1.17% (inactive).

Consider `COCCN(CCOC)S(=O)(=O)c1ccc(C(=O)Nc2nc3c(s2)CCc2ccccc2-3)cc1`, for which the inhibition was 9.74% (inactive).

Take `Cc1cc(/C=N/Nc2ccc([N+](=O)[O-])cn2)c(C)n1-c1cccc(C(=O)O)c1`: the inhibition was 38% (active).

Regarding `CCOc1cc(/C=N/NC(=O)CN2CCCCC2)ccc1O`, the inhibition was 21.8% (inactive).

As to `CCOC(=O)N1CCN(C(=O)Cn2cnc3ccccc3c2=O)CC1`, the inhibition is 2.24% (inactive).

For the compound `O=C(Nc1ccccc1C(=O)O)c1cc(S(=O)(=O)N2CCCCC2)cs1`, the inhibition is -4.43% (inactive).

Regarding `O=C(O)CCn1cc(/C=C/C(=O)c2ccc(Cl)cc2)c(-c2cccc(Br)c2)n1`, the inhibition is 43.8% (active).

As to `N#Cc1c(-c2ccccc2)nc(SCc2cccc(C(F)(F)F)c2)[nH]c1=O`, the inhibition was -3.35% (inactive).

As to `CC(C)(C)NC(=O)COC(=O)c1cc(Br)ccc1Cl`, the inhibition is -3.49% (inactive).

On to `Cn1c(=NC(=O)c2cnccn2)sc2ccccc21`, for which the inhibition was 29.1% (inactive).

For `CC(CNS(=O)(=O)c1ccc(Br)cc1)CN(C)C` (stereo not given), the inhibition is -2.58% (inactive).

Regarding `COc1ccc(C(=O)CSc2n[nH]c(N)n2)cc1`, the inhibition is 4% (inactive).

In the case of `CC1(C)CC(O)C(CCC(O)c2ccccc2)C(C)(C)N1` (stereo not given), the inhibition is 11.8% (inactive).

Take `COc1ccc(SC[C@H](Cc2ccccc2)N2CCN(CCc3ccccc3)CCC2=O)cc1`: the inhibition is 3.36% (inactive).

Consider `C/C(=C\C(=O)c1cccnc1)Nc1ccc(C)c(C)c1`, for which the inhibition is 31.1% (active).

On to `Cc1ccc(C(=O)N/N=C\c2cc(Br)c(Br)o2)cn1`, for which the inhibition was 9.96% (inactive).

As for `CCN(CC)c1ccc(C(=O)OCC(=O)c2ccco2)cc1`, the inhibition is 31.4% (active).

For `Cc1cccc(NS(=O)(=O)c2ccc(-c3cnc(C4CC4)o3)cc2)c1`, the inhibition is -5.68% (inactive).

`CCOC(=O)c1c(C2CC2)csc1NC(=O)CSCc1c(C)noc1C`: the inhibition was 1.16% (inactive).

Consider `O=C(NCc1cccnc1)c1cccnc1Sc1ccc(Cl)cc1`, for which the inhibition was -0.62% (inactive).

`O=C(NCc1ccccc1)C(c1ccccc1)N(C(=O)c1csnn1)c1ccc(F)cc1` (stereo not given): the inhibition is -1.56% (inactive).

`O=C(NCCCn1ccnc1)/C(=C\c1ccccc1F)NC(=O)c1ccccc1`: the inhibition is -0.75% (inactive).

As for `O=C(NCc1nnc(SCC(=O)N2CCCc3ccccc32)o1)c1ccccc1F`, the inhibition is 11.2% (inactive).

Regarding `CCSc1nnc(SCC(=O)NNC(=O)c2ccccc2F)s1`, the inhibition was -1.01% (inactive).

As for `COc1ccc(Cl)cc1C=CC=Nc1ccc(S(N)(=O)=O)cc1`, the inhibition is 5.17% (inactive).

As for `CN(CC(O)COc1ccc(S(=O)(=O)N2CCOCC2)cc1Cl)C1CCCCC1` (stereo not given), the inhibition was -2.47% (inactive).

For `CC1(C(=O)NS(=O)(=O)c2cccc(F)c2)CCN1C(=O)Cc1ccc(Cl)cc1Cl` (stereo not given), the inhibition was 1.79% (inactive).

As to `CCCCc1cc(=O)oc2cc(C)cc(OCc3nn[nH]n3)c12`, the inhibition was 22% (inactive).

On to `O=C1N=C(N2CCOCC2)S/C1=C\C=C/c1ccccc1`, for which the inhibition was 31.1% (active).

Consider `O=C1NC(c2ccccc2)CCC1(Cl)Cl` (stereo not given), for which the inhibition is 3.97% (inactive).

For `CCN1C(=O)[C@H]2[C@@H](c3ccccc3)N[C@]3(CCCN(Cc4ccc(C)cc4)C3=O)[C@H]2C1=O`, the inhibition is -3.32% (inactive).

As to `O=C(C1CCCO1)N1CCC(c2nc3ccccc3[nH]2)CC1` (stereo not given), the inhibition was -7.92% (inactive).

As to `Cc1nnc(NC(=O)CCC(=O)N2CCC(C)CC2)s1`, the inhibition was -8.68% (inactive).

As to `Cc1ccc(NC(=O)c2cnc(SCC(=O)NCC3CCCO3)n(C)c2=O)cc1` (stereo not given), the inhibition was 33.3% (active).

In the case of `COc1ccc(/C=C/C(=O)Nc2ccc3c(c2)OCCO3)cc1OC`, the inhibition is 33.3% (active).

With `COc1ccccc1CC(=O)Nc1ccc(S(=O)(=O)N2CCCC2)cc1`, the inhibition is 3.02% (inactive).

For `CC1=NNC(=O)C1CCC(=O)N/N=C\c1cccc(Cl)c1` (stereo not given), the inhibition is -3.82% (inactive).

Turning to `COc1ccc2nc(C)cc(Nc3cccc(C(=O)O)c3)c2c1`, the inhibition is 32.2% (active).

For the compound `CN1CCC(=NNC(=O)CN(c2cccc(Cl)c2)S(C)(=O)=O)CC1`, the inhibition was 3.59% (inactive).

`Cc1ccccc1N1CC(C(=O)Nc2ccc3c(c2)OCO3)CC1=O` (stereo not given): the inhibition is 7.55% (inactive).

For `COc1cc(/C=C(/NC(=O)c2ccccc2)C(=O)Nc2cccc(O)c2)c([N+](=O)[O-])cc1OC`, the inhibition is 11.6% (inactive).

Regarding `OCC(O)C1OCOC(C(O)CO)C1O` (stereo not given), the inhibition is 3.51% (inactive).

Regarding `O=C(Nc1ccc2c(c1)nc1n2CCCCC1)c1cc(S(=O)(=O)N2CCOCC2)ccc1Cl`, the inhibition is -14.1% (inactive).

In the case of `COc1ccc(-c2c(-c3cc(OC)cc(OC)c3)n(C)c3ccc(-c4ccn[nH]4)cc23)cc1`, the inhibition was 10.2% (inactive).

`CCOC(=O)c1sc(/N=C/Nc2nc(C)c(C(=O)OCC)s2)nc1C`: the inhibition is 0.95% (inactive).

Turning to `O=C(CN1C(=O)NC2(CCCC2)C1=O)OCCOc1ccc(F)cc1`, the inhibition is -5.15% (inactive).

Take `CC(=O)c1ccc(Nc2nc(C(N)c3ccccc3)cs2)cc1` (stereo not given): the inhibition was 32% (active).

For the compound `Cc1nc2ccccc2c(C)c1C(=O)c1ccc(F)cc1`, the inhibition was -2.59% (inactive).

For the compound `C/C(=C\C(=O)c1ccccc1)Nc1cccc(O)c1`, the inhibition is 8.48% (inactive).

`CC(=O)C1=C(C)NC2=C(C(=O)CC(C)(C)C2)C1C` (stereo not given): the inhibition was 0.31% (inactive).

As to `Cc1ccc(C(=O)Nc2c(C#N)c(C)c(C)n2Cc2ccccc2)cc1`, the inhibition is -3.02% (inactive).

Turning to `N#Cc1ccc(Cn2cc(C(=O)c3ccco3)c3ccccc32)cc1`, the inhibition was 31.5% (active).

For the compound `Clc1cccc(-c2nc3nc4ccccc4nc3n2Cc2ccco2)c1`, the inhibition was 33.2% (active).

In the case of `COc1ccccc1CNC(=O)COn1nnc2ccc(S(=O)(=O)N3CCOCC3)cc21`, the inhibition is -5.57% (inactive).

Turning to `COc1ccc2c(c1)CCc1cn3ncc(C#N)c3nc1-2`, the inhibition is 2.17% (inactive).

For the compound `Cc1ccc(O)c(CCc2ccccc2)n1`, the inhibition is 5.82% (inactive).

In the case of `Cc1cccc(C)c1NC(=O)CNC(=O)c1ccc(N2CCOCC2)c([N+](=O)[O-])c1`, the inhibition is 1.79% (inactive).

As for `O=C(COc1cc(Cl)c(Cl)cc1Cl)NCCc1ccccn1`, the inhibition is 3.15% (inactive).

For `Cc1cc(C)c2nc3nc(C)cc(C)c3c(N)c2c1`, the inhibition is 4.65% (inactive).

Turning to `CC(Sc1nc2cc(Cl)ccc2s1)C(=O)Nc1ccc2c(c1)OCO2` (stereo not given), the inhibition was 5.49% (inactive).

Regarding `Cc1c(NC(=O)C(=O)N/N=C/c2cccs2)c(=O)n(-c2ccccc2)n1C`, the inhibition is 6.43% (inactive).

Regarding `CCOC(=O)c1c(NC(=S)SC)sc(C(=O)N2CCc3ccccc3C2)c1C`, the inhibition is 1.83% (inactive).

As to `CC(C)CN(CC(C)C)C(=O)CN1c2cccc3cccc(c23)S1(=O)=O`, the inhibition was -9.01% (inactive).

Consider `NC1=NOC(=O)C1C1CCCCC1` (stereo not given), for which the inhibition was -5.11% (inactive).

Regarding `CCCCn1c(O)c(N=NC(=O)Cn2c(C(F)(F)F)nc3ccccc32)c2ccccc21`, the inhibition was -14.8% (inactive).

Consider `O=c1c(Cl)c(NCc2ccc(F)cc2Cl)cnn1C12CC3CC(CC(C3)C1)C2`, for which the inhibition is -9.45% (inactive).

As to `COCCN(CCOC)c1nc(N)c2c(N)nc3c(c2c1C#N)CC(=O)N3Cc1ccc(Cl)cc1`, the inhibition was 13.7% (inactive).

As to `Cc1c(/C=N/N2C(=O)C3C4C=CC(C4)C3C2=O)c2ccccc2n1C` (stereo not given), the inhibition is 21.5% (inactive).

For the compound `Cc1cc(/C=C2/SC(=O)N(CC(=O)N3CCCC3)C2=O)ccc1N1CCOCC1`, the inhibition is 1.85% (inactive).

For `CC(C)(C)NC(=O)CSc1nnc(NC(=O)CCc2ccccc2)s1`, the inhibition was 4.27% (inactive).

In the case of `N=c1ccccn1Cc1ccccc1`, the inhibition was -9.4% (inactive).

For `CCCc1ccc(OCc2ccc(C(=O)N/N=C/c3cccc([N+](=O)[O-])c3)o2)c(OC)c1`, the inhibition was 3.73% (inactive).

As for `COc1ccc(NC2=CC(=S)NC(C)(C)C2)cc1`, the inhibition was 31.3% (active).

Consider `O=c1[nH]c(=S)n(C2CC2)c(O)c1/C=N/N1CCOCC1`, for which the inhibition is 16.2% (inactive).

Turning to `CCOC(=O)c1c(N)sc2c1CCCC2=O`, the inhibition is 36% (active).

`CC(OC(=O)Cc1ccc(F)cc1)C(=O)N1CCc2ccccc21` (stereo not given): the inhibition was 3.45% (inactive).

Take `C/C(=N\NC(=O)c1ccc(NS(=O)(=O)c2cccs2)cc1)c1ccc2ccccc2c1`: the inhibition is 32.1% (active).

`O=c1c2ccccc2nc2n1C(CSCc1cccc(C(F)(F)F)c1)CS2` (stereo not given): the inhibition was 32.9% (active).

Consider `Cn1ccc(=Nc2ccc(NC(=O)c3ccc(N=c4ccn(C)c5ccc([N+](=O)[O-])cc45)cc3)cc2)cc1`, for which the inhibition was 13.7% (inactive).

Take `CCn1cc(/C=C(\NC(=O)c2ccc(C)cc2)C(=O)NCCN2CCOCC2)c2ccccc21`: the inhibition is 40.6% (active).

Turning to `O=C(N/C(=C\c1ccc(O)cc1)C(=O)N1CCCCC1)c1ccccc1`, the inhibition was 9.79% (inactive).

As to `COc1ccc(CN(C)C(=O)c2cc(-c3ccc(C)cc3C)nc3ccccc23)c(OC)c1OC`, the inhibition is 0% (inactive).

For `CCCCn1c(N)c(N(CCOC)C(=O)c2sc3ccccc3c2Cl)c(=O)[nH]c1=O`, the inhibition is 0% (inactive).
